Entries with a potency or affinity are not part of this list. The source made the active and inactive calls. How the calls were made is not given here.

In general, inhibition refers to the drop in the measured response relative to a control, in per cent.

The nature of this test: CPE inhibition in VEEV TC 83 infected cells, confirmatory screen (AID 602455). The following applies: series mostly up to 50 µM; inhibition: at the top concentration.
Turning to `O=C(Cc1cccs1)Nc1nc2ccccc2s1`, the “inhibition” value is -7.05% (inactive). Take `O=C(Cc1cccs1)Nc1nccs1`: the “inhibition” value is -0.05% (inactive). Under `O=C(Nc1nc2c(s1)CCCC2)c1cccs1` stands -13.8% (inactive).

The values above are taken from PubChem BioAssay AID602455 (Southern Research Specialized Biocontainment Screening …, 2012).
